# MEKK2mut PB1 HTS – signal of MEK5 binding to mutant human MEKK2 PB1 domain; bead flow cytometry, Alexa488-MEK5 binding to MEKK2 mutant; percent response, % at 10 µM; 0.35% of 290,000 active; in the data active = percent response above about 24%, passing the limit was not always enough
# ANO1 activ – mouse TMEM16A channel activation, primary screen; B-score at 10 µM; AID 623877; HEK293 TMEM16A/YFP-H148Q/I152L, iodide quench fluorescence; active compounds read low; 0.3% of 340,000 active; Q8BHY3;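 active = fluorescence-ratio B-score plate-corrected deviation score at least 3 library SD below zero, with starting fluorescence score within 5 deviations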;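 note: channel opened by trigger with iodide after compound preincubation; score built on the fluorescence ratio of max minus min over baseline; more negative score means more quench and so TMEM16A activation or potentiation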
# ANO1 block – blocks the mouse calcium-activated chloride channel TMEM16A; normalized B-score (activity score, 25-100; higher = stronger inhibition) at 10 µM; HEK293 TMEM16A/YFP iodide influx fluorescence, ionomycin; 1.2% of 310,000 active;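 active = ratio plate-corrected score three or more library SD toward inhibition, starting fluorescence score within five deviations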;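 note: score derived from kinetic fluorescence span divided by baseline fluorescence per well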
# NTR1 ag – activates human neurotensin receptor 1 | P30989 | NTR1-U2OS beta-arrestin-GFP spot imaging, agonist mode | activation, % at 20 µM | AID 493036 | 0.17% of 330,000 active;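 active = activation at or above 40% of the spot to cytoplasm intensity ratio, with at least 20 cells analyzed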;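 note: 0% = DMSO without peptide and 100% = 100 nM NTR1 peptide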
# MEKK3 PB1 HTS – modulators (inhibitors or enhancers) of MEK5 binding to human MEKK3 PB1 domain; Q99759; bead-based flow cytometry, Alexa488-MEK5 binding to MEKK3; actives lie on both sides; 0 = blocked by unlabeled MEK5, 100 = vehicle; binding response (% of control), % at 10 µM; 1.4% of 290,000 active; AID 1529;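 active = binding response more than 3 SD above or below the average of its plate-row segment, actives on both sides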;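 note: Alexa488 bead fluorescence after subtracting the streptavidin-only scavenger bead signal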
# MEKK2 WT-MEK5 – raises or lowers MEK5 binding to wildtype human MEKK2 PB1 domain | binding response (% of control), % at 10 µM | 1.1% of 290,000 active | bead flow cytometry, Alexa488-MEK5 binding to MEKK2 WT; actives lie on both sides; in the data active = binding response below about 67% or above about 130%
# TMEM16A reconf – re-confirmation of mouse TMEM16A chloride channel inhibitors. shares compounds with ANO1 block. HEK293 TMEM16A/YFP-H148Q, iodide quench fluorescence; ionomycin added to raise cell calcium. inhibition, % at 10 µM. AID 652189. 39% of 2,300 active;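 active = mean duplicate percent inhibition, scaled so buffer wells are 0 and the reference blocker 100, over three buffer SD above buffer mean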
# TMEM16A Ca cntr – counter-screen for TMEM16A inhibitors: effect on calcium mobilization; shares compounds with ANO1 block; TMEM16A/YFP HEK293, Fluo4 calcium mobilization; calcium response (% of ionomycin), % at 10 µM; 2% of 2,300 active; AID 652231;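 active = duplicate-averaged calcium signal over 20% of the ionomycin maximum, relative to buffer baseline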;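 note: each well's signal is peak minus trough fluorescence divided by its pre-addition baseline; 0% = buffer wells and 100% = ionomycin wells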
# YFP-HEK293 quench – parental YFP-HEK293 iodide quench counter-screen activity | ionomycin | YFP ratio F(max-min)/F0 at 10 µM | AID 652233 | 2,300 tested, under 10 active | shares compounds with ANO1 block;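 active = yellow fluorescent protein signal ratio exceeding the buffer control mean by over 5 SD of those controls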;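 note: ratio is mean of duplicate wells from kinetic YFP trace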
# ClC-1 rat inh – selectivity of TMEM16A inhibitors: inhibition of rat ClC-1 chloride channel; 2,300 tested, under 10 active; shares compounds with ANO1 block; ratio percent, % at 10 µM; CHO ClC-1-YFP, iodide influx fluorescence quench; iodide control reads 0, buffer control 100;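 active = duplicate-mean ratio percent above the mean of iodide-only control wells, which defines zero, plus 5 of their SD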;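 note: higher percent means stronger block of ClC-1 iodide influx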
# Numbers without * were called inactive; i = inactive; nt = no result given. Most compounds without a hit are left out; they make up all but 3.4% or so of the library.
SMILES,MEKK2mut PB1 HTS,ANO1 activ,ANO1 block,NTR1 ag,MEKK3 PB1 HTS,MEKK2 WT-MEK5,TMEM16A reconf,TMEM16A Ca cntr,YFP-HEK293 quench,ClC-1 rat inh
COC(=O)c1ccccc1NC(=O)CSc1n[nH]c(-c2ccco2)n1,-5,i,i,3,100,93,nt,nt,nt,nt
C/C(=N\NC(=S)NCCc1ccccc1)c1ccc(O)cc1O,-3,i,25*,0,98,93,23%*,i,-1.2,0
CCOC(=O)C1=C(C)NC(C)=C(C(=O)OCC)C1/C=C/c1ccccc1OC,20,i,i,14,104,112,nt,nt,nt,nt
COc1ccc(CCNS(=O)(=O)c2ccc(OC)cc2)cc1,1,i,25*,1,98,97,i,i,-0.78,-5
COC(=O)Cc1ccc(NC(=S)NCc2cccc(OC)c2)cc1,3,i,i,-1,106,104,nt,nt,nt,nt
COc1ccc(N2CCN(C(=O)CSc3ccc([N+](=O)[O-])cc3)CC2)cc1,-3,i,i,1,90,87,nt,nt,nt,nt
CCOC(=O)c1cc(C(C)=O)c(=O)[nH]c1C,0,i,i,-2,106,98,nt,nt,nt,nt
O=C(Nc1ccc(S(=O)(=O)NCCc2ccccc2)cc1)c1ccncc1,4,i,100*,0,103,103,19%*,i,-0.86,-10
CC(C)N1CCc2c(sc(NC(=O)c3nc4ccccc4s3)c2C(N)=O)C1,6,i,i,-1,107,106,nt,nt,nt,nt
COc1cc(OC)c2c(-c3ccccc3)cc(=O)oc2c1C(CCN1CCN(c2ccccc2)CC1)c1ccc(N(C)C)cc1 (stereo unspecified),6,i,i,-4,99,113,nt,nt,nt,nt
CCc1ccc(CN2CCN(C(=O)c3cccc(OC)c3OC)CC2)cc1,1,i,25*,-2,91,99,i,i,-0.97,1
Cc1ccc(Cl)cc1NC(=O)CC(O)(C(F)(F)F)C(F)(F)F,11,i,100*,2,114,111,42%*,i,-0.95,-18
Cc1ccc(OCCCC(=O)ON=C(N)c2ccccc2C)cc1,nt,i,nt,1,nt,nt,nt,nt,nt,nt
COc1ccc(/C=C/C(=O)NCC(=O)N/N=C(/CCC(=O)O)c2ccccc2)cc1,10,i,i,0,101,100,nt,nt,nt,nt
CN(c1cccc(NC(=O)Nc2cccc(Cl)c2)c1)S(C)(=O)=O,5,i,100*,4,104,106,42%*,i,-1,-12
CC(C)c1ccc(NC(=O)CSc2n[nH]c(=O)n2Cc2ccco2)cc1,1,i,25*,0,104,104,20%*,i,-1,-18
COC(=O)CCn1c(C)cc(C(=O)COc2ccccc2C(N)=O)c1C,-2,i,i,1,105,103,21%*,i,-1.2,-8
Cc1cccc(N2CCN(C(=O)CCC(=O)N3CC(C)Oc4ccccc43)CC2)c1C (stereo unspecified),-2,i,25*,2,97,92,i,i,-0.95,0
O=C(Nc1ccncc1)c1ccc(Cl)c(S(=O)(=O)N2CCCCC2)c1,nt,i,25*,1,nt,nt,i,i,-1,-20
COc1ccccc1NCC(=O)NNC(C)C(=O)Nc1cccc(Cl)c1 (stereo unspecified),nt,i,i,2,nt,nt,nt,nt,nt,nt

# Screening results from PubChem.
